The text below walks through data of PubChem BioAssay (NCI).

Compounds without any hit were thinned out: in the full panel of roughly 83,000, 20% have a hit.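 Percent growth is the endpoint: 0 to 100 indicates growth inhibition (40 means 60% inhibition), 0 means no net growth, and negative values indicate cell death.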 Active and inactive are the calls of the source. Rule for the calls: active = growth percent below 10; inactive = the rest.

This assay has as its system HL-60(TB) leukemia. The assay is described as follows: NCI-60 one-dose screen, 48 h (100 = growth as untreated, 0 = no growth, -100 = all killed). To be noted: 10 µM unless noted.
For the compound `COC(=O)c1ccc(CSc2nnc(-c3ccncc3)o2)cc1`, the growth was 95.5% (inactive).

In the case of `O=C1C=C(O)C(=O)C(CC2=C(O)C(=O)C=C(O)C2=O)=C1O`, the growth is 102% (inactive).

Take `CCN(CC)CCOc1ccc(C2=C(c3ccccc3)CCc3cc(OC)ccc32)cc1`: the growth was -54.4% (active).

Take `CCOc1ccc(-c2cc(C3(S(=O)(=O)c4ccc(C)cc4)CC=CC3)on2)cc1`: the growth is 75.1% (inactive).

For the compound `Nc1c(C(=O)Nc2ccccn2)sc2nc3c(cc12)CCCCC3`, the growth was -9.45% (active).

In the case of `C=CC(CC(c1ccccc1)(c1ccccc1)c1ccccc1)N(CC)CC` (stereo not given), the growth is 71.5% (inactive).

On to `C[C@@H]1C=C2C(=O)O[C@@H]3CC[C@H](C1)[C@]23O`, for which the growth was 72.4% (inactive).

As for `COc1ccc(C(=O)NNc2nc(Cl)nc(N3CCN(C(c4ccccc4)c4ccccc4)CC3)n2)cc1`, the growth is 21.3% (inactive).

Turning to `O=C(Cn1ccnc1)Nc1ccc(-c2nc3ccccc3s2)cc1`, the growth was 77.3% (inactive).

Take `C[C@H]1[C@H](C)CC[C@]2(C(=O)N3CCN(C)CC3)CC[C@]3(C)C(=CC[C@@H]4[C@@]5(C)C/C(=C/c6cccnc6)C(=O)C(C)(C)[C@@H]5CC[C@]43C)[C@H]12`: the growth is -54.4% (active).

Turning to `C/C=C(/C)C(=O)O[C@@H]1CC(C)(C)CC2C34OC(=O)[C@@]21CC[C@@]3(C)[C@]1(C)CCC2C(C)(C)C(=O)CC[C@]2(C)C1C[C@@H]4Cl` (stereo not given in full), the growth was 101% (inactive).

Consider `CC(C)C1=NOC(=O)C1=Cc1cn(-c2ccccc2)nc1-c1ccc(Cl)cc1`, for which the growth is -44.5% (active).

Consider `C=CCNC(=S)NN`, for which the growth is 119% (inactive).

For the compound `COc1cc(-c2cc(/C=C3\C(=O)Nc4ccc(Cl)cc43)[nH]n2)cc(OC)c1OC`, the growth was -26% (active).

Regarding `COc1ccc(C(=O)NC(=O)Nc2ccc3c(c2)NC(=O)/C3=C\c2[nH]c(C)c(C(=O)O)c2C)cc1`, the growth was 95.2% (inactive).

In the case of `O=C(Nc1cccc2c1C(=O)c1cccc(NC(=O)c3ccc(C(=O)Nc4cccc5c4C(=O)c4cccc(NC(=O)c6ccccc6)c4C5=O)cc3)c1C2=O)c1ccccc1`, the growth is 83.4% (inactive).

`COc1cc(-c2ccc[nH]2)[nH]c1/C=C1\N=C(C)C(CC(=O)OCC(C)(C)C)=C1C`: the growth is -44.5% (active).

In the case of `CCOC(=O)C(=Cc1cccc(C#N)c1)C(=O)OCC`, the growth was 27.9% (inactive).

For the compound `O=c1[nH]c(=O)n(C2C[C@@H](O)[C@@H](CO)O2)cc1F` (stereo not given in full), the growth is 27.1% (inactive).

On to `COc1cc(-c2nc3sccn3c2-c2ccnc(NCCNS(=O)(=O)c3ccc(F)cc3)n2)ccc1F`, for which the growth was -17.4% (active).

Consider `CCOC(=O)c1nc2c3ccccc3ccn2c1C(=O)OC`, for which the growth is 94.9% (inactive).

`CC1C(=O)CCCC1=O`: the growth is 118% (inactive).

`COc1ccc(-c2nc(SC)nc(N3CCOCC3)c2C#N)cc1`: the growth is 94% (inactive).

For the compound `O=c1oc2c(cc1-c1ccc(F)cc1)C(O)Oc1ccccc1-2` (stereo not given), the growth was 101% (inactive).

As to `CCCCNCC(O)c1cc2c(Cl)cc(Cl)cc2c2cc(C(F)(F)F)ccc12` (stereo not given), the growth is -59.2% (active).

As to `COc1ccc(-c2nc(-c3nc4ccc(C)cc4[nH]3)c3ccccn23)cc1`, the growth was 30.5% (inactive).

On to `CCCCOc1c(N)cc(Cl)cc1C(=O)OCCN(CC)CC`, for which the growth is 51% (inactive).

Consider `OC(COc1ccccc1Cl)CN1CCN(c2ccc(Cl)cc2)CC1` (stereo not given), for which the growth was 109% (inactive).

For `N#C/C(=C\NC(=S)N=Nc1c(O)[nH]c2ccccc12)c1nc2ccccc2s1`, the growth is 103% (inactive).

For `CN(C)c1ccc(NC(=O)c2ccc(/C=C/C(=O)c3ncc[nH]3)cc2)cc1`, the growth was 17.5% (inactive).

With `NC(=O)c1ccccc1OCC(=O)Nc1ccc(Cl)c(Cl)c1`, the growth was 86.4% (inactive).

With `COc1ccc(-c2nc3sc(-c4ccccc4)c(-c4ccccc4)n3c2/C=C/c2ccc(F)cc2)cc1`, the growth is 105% (inactive).

Consider `O=C(N/N=C/c1ccc(O)cc1O)c1cccnc1`, for which the growth is -17.2% (active).

`O=C(Cc1ccc(/C=C/C(=O)c2ncc[nH]2)cc1)Nc1cc(C(F)(F)F)cc(C(F)(F)F)c1`: the growth was 52.1% (inactive).

`Nc1ccccc1C#C/C=C\C#Cc1cccc(O)c1`: the growth was 12.6% (inactive).

`Cc1ccc(NC(=O)Nc2cccnc2)cc1NC(=O)Nc1cccnc1`: the growth is 71.1% (inactive).

`O=[N+]([O-])c1cccc(/C=N/NC(=S)NC23CC4CC(CC(C4)C2)C3)c1`: the growth is 101% (inactive).

As for `Cc1ccc(Cl)cc1N1C(=O)CC(Sc2ccccc2N)C1=O` (stereo not given), the growth is 110% (inactive).

`COc1cc2nc(-c3cnc(N(C)C)nc3)nc(NC3CCN(Cc4ccccc4)CC3)c2cc1OC`: the growth is -52.3% (active).

Take `Nc1nc2c(c(=O)[nH]1)C1(C(=O)Nc3ccccc31)c1c(nc(N)[nH]c1=O)N2`: the growth is 108% (inactive).
